Bioassay records from PubChem BioAssay.
In the library only some 4.7% were active in any assay of this set; here they are far more common.
GDH-TPI inh: GDH-TPI coupled enzyme inhibition counter-screen; GDH-TPI coupled enzyme counterscreen, NADH absorbance; inhibition, % at 4.8 µM; actives 1.2% (n = 360,000)
RecA intein inh: inhibitors of M. tuberculosis RecA intein splicing. P9WHJ3. cell-free RecA intein splicing, fluorescence. inhibition, % (test concentration not listed). actives 0.75% (n = 290,000). AID 2221; in the data active means inhibition above about 30%
Mtb FBA inh: inhibits M. tuberculosis FBA enzyme; P9WQA3; purified M. tuberculosis FBA, fluorescence read-out; inhibition, % at 1 µM; actives 2.3% (n = 360,000); in the data active means inhibition above about 27%
Target sequence (P9WQA3 whole entry, looked up): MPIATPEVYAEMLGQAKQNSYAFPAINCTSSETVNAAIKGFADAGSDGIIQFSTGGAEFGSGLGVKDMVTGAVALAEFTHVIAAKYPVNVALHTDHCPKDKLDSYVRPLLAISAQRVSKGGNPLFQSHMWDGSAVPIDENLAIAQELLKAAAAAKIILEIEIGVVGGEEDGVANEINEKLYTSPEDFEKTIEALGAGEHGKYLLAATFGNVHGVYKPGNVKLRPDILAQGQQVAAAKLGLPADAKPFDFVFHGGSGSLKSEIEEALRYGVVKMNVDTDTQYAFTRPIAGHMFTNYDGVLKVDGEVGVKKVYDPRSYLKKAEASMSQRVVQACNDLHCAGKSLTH
CCHFV vOTU inh: blocks the CCHF virus ovarian tumor domain protease | CCHFV vOTU protease, Pep-AMC fluorescence | inhibition, % at 11.5 µM | actives 0.55% (n = 370,000)
VHR inh abs: DUSP3 (human) phosphatase inhibition. actives 0.52% (n = 290,000). inhibition, % at 13.3 µM. P51452. recombinant VHR phosphatase, pNPP absorbance; in the data active means inhibition above about 50%
Target sequence (P51452 whole entry, looked up): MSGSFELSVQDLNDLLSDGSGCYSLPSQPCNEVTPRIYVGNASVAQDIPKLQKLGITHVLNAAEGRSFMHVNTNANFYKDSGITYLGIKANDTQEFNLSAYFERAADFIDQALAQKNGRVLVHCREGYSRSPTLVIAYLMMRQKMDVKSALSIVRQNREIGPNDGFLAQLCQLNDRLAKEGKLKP
SARS 3CLpro inh: SARS-CoV 3CLpro protease inhibition; actives 0.14% (n = 290,000); inhibition, % at 6 µM; recombinant SARS-CoV 3CLpro, quenched FRET peptide cleavage; P0C6X7; in the data active means inhibition above about 12%
Large screens that a line does not name were inactive. Unless noted, no stated cut-off is given here; in the data, active means inhibition above about 30%; inactive means the rest.

CC(Cc1ccc(Cl)cc1)N1CCC(n2nccc2NC(=O)C2CCCC2)CC1 (stereo unspecified)	none
O=C(CN1C(=O)S/C(=C\c2cccs2)C1=O)Nc1ccc(O)cc1C(=O)O	GDH-TPI inh 44
Cc1cccc(N=C2NC(=O)/C(=C/c3cccnc3)S2)c1C	none
O=C(NCCCCc1ccccc1)c1cccc(Br)c1	none
Cc1c2c(n3c(nc4ccccc43)c1C#N)N(CCN(C)C)CC2	Mtb FBA inh active
Cn1c(O)c(C=Nc2ccc(Cl)cc2)c(=O)n(C)c1=O	none
COc1ccccc1C1Nc2ccccc2NC2=C1C(=O)CC(C)(C)C2 (stereo unspecified)	none
O=C(NCC1CCCO1)C(=O)N/N=C\c1ccc2c(c1)OCO2 (stereo unspecified)	GDH-TPI inh 34.0
CCCCOCCCn1c(-c2ccco2)nc2nc3ccccc3nc21	Mtb FBA inh active
COc1ccc(-c2cc(C)no2)cc1S(=O)(=O)Nc1ccccc1	Mtb FBA inh 139
C=C(C)C1CC=C(C)/C(=N/NC(=O)CCC(=O)Nc2ccccc2Cl)C1 (stereo unspecified)	VHR inh abs 55.2
Cc1cc(Nc2ccc(OC(F)F)cc2)cc(=O)n1-c1ccc(OC(F)F)cc1	none (no result: GDH-TPI inh, RecA intein inh, Mtb FBA inh, VHR inh abs, SARS 3CLpro inh)
COc1ccc(/C=C/C(=O)NC(=S)NNC(=O)Cc2cccs2)cc1	GDH-TPI inh 40.7
CC(=O)O[C@H]1C[C@@H](n2cnc3c(Cl)ncnc32)[C@@H]2OC(C)(C)O[C@@H]21	none (no result: GDH-TPI inh, RecA intein inh, Mtb FBA inh, VHR inh abs, SARS 3CLpro inh)
COc1ccc(CNC(=O)c2cc3c(=O)n4ccccc4nc3n(Cc3ccco3)c2=N)cc1	none (no result: GDH-TPI inh, RecA intein inh, Mtb FBA inh, CCHFV vOTU inh, VHR inh abs)
CN(C)c1ccc(/C=N/NC(=O)c2nnn(-c3nonc3N)c2CN(C)c2ccccc2)cc1	GDH-TPI inh 31
COc1ccc2c(=O)c3ccccc3oc2c1	none
Cc1ccc(NC(=O)c2ccccc2OCc2ccc([N+](=O)[O-])cc2)nc1	none
Cc1c(OC(C)C(=O)NCCCN2CCOCC2)ccc2c3c(c(=O)oc12)CCC3 (stereo unspecified)	none
Cc1ccc2nc3c(cc(C#N)c(=O)n3-c3nccs3)c(=O)n2c1	Mtb FBA inh active
COC(=O)[C@]1(Cc2ccccc2)N[C@H](c2ccc(-c3cc(C(C)=O)cs3)cc2)[C@@H]2C(=O)N(C)C(=O)[C@@H]21	GDH-TPI inh 34.4 (no result: VHR inh abs, SARS 3CLpro inh)
O=C(Cc1ccccc1[N+](=O)[O-])OCC(=O)N1CCN(c2ccccc2)CC1	none (no result: VHR inh abs, SARS 3CLpro inh)
FC(F)(F)c1cc(Cl)c2nc(-c3ccccc3)c(Cc3ccccc3)n2c1	none (no result: GDH-TPI inh, RecA intein inh, VHR inh abs, SARS 3CLpro inh)
N#Cc1nc(Cc2cccc3ccccc23)oc1NCCN1CCOCC1	none
Cc1ccccc1S(=O)(=O)c1c(C)cc(-c2ccccc2)[nH]c1=O	Mtb FBA inh 76.3
CCCCNC(=O)N1CCC(c2nc3ccc(Cl)cc3[nH]2)CC1	none (no result: GDH-TPI inh, RecA intein inh, Mtb FBA inh, VHR inh abs, SARS 3CLpro inh)
CCOC(=O)Nc1ccc2c(COC(=O)C(NS(=O)(=O)c3ccc(Cl)cc3)C(C)O)cc(=O)oc2c1 (stereo unspecified)	Mtb FBA inh active (no result: RecA intein inh, VHR inh abs, SARS 3CLpro inh)
Cc1cc(NCCCN(C)C)n2c(nc3ccccc32)c1C#N	Mtb FBA inh active (no result: VHR inh abs)
Cn1c(/C=C/c2ccc(Cl)cc2)nc2ccccc2c1=O	GDH-TPI inh 37
COc1cccc(-c2noc(CCC(=O)NCCc3ccccc3)n2)c1	VHR inh abs 58
CN(C)c1ccc(/C=N/NC(=O)CSc2ccccn2)cc1	GDH-TPI inh 60
O=C(/C=C/Nc1cccc(C(F)(F)F)c1)c1ccc(Oc2ncccn2)cc1	GDH-TPI inh 32.5
CN(C)c1ccc(NC(=O)Nc2nc(C(N)C3CCCCC3)cs2)cc1 (stereo unspecified)	none (no result: RecA intein inh, VHR inh abs, SARS 3CLpro inh)
O=c1[nH]c(/C=C\c2cccc(F)c2)nc(O)c1[N+](=O)[O-]	GDH-TPI inh 31
COc1ccc(-c2nn(-c3ccccc3)cc2/C=N/NS(=O)(=O)c2ccccc2)cc1	none
Cc1cc(C)nc(NS(=O)(=O)c2ccc(NC(=O)Cc3ccc(F)cc3)cc2)n1	VHR inh abs 54
Cc1ccc2nc(-c3cccnc3)cc(C(=O)Nc3ccc(F)cc3C)c2c1	VHR inh abs 53
COc1ccc(-c2ccc3c(n2)CCCN3S(=O)(=O)c2ccc(C#N)cc2)cc1	none (no result: GDH-TPI inh, RecA intein inh, Mtb FBA inh, VHR inh abs, SARS 3CLpro inh)
CCCCCCOc1ccc(C(=O)n2cnc(N)n2)cc1	RecA intein inh 54
Oc1cc(NCc2ccc(F)cc2)cc2cccnc12	none (no result: RecA intein inh, VHR inh abs, SARS 3CLpro inh)
CC1(C)CC(=O)C2=C(C1)Nc1ccccc1NC2c1nc2ccccc2[nH]1 (stereo unspecified)	GDH-TPI inh 32.2
Nc1[nH]c(C(=O)c2ccccc2)c(-c2ccc(F)cc2)c1C(=O)c1c[nH]c2ccccc12	none (no result: GDH-TPI inh, RecA intein inh, Mtb FBA inh, VHR inh abs, SARS 3CLpro inh)
CC(C)C[C@@H]1COc2cc(Br)ccc2S(=O)(=O)N1Cc1cn(Cc2ccc(Cl)cc2)nn1	none (no result: GDH-TPI inh, RecA intein inh, Mtb FBA inh, VHR inh abs, SARS 3CLpro inh)
COCCN1C(=O)CN(S(C)(=O)=O)CC1(C)C(=O)Nc1c(C)cccc1C (stereo unspecified)	none (no result: GDH-TPI inh, RecA intein inh, Mtb FBA inh, VHR inh abs, SARS 3CLpro inh)
Cc1cccn2c(=O)c3cc(C(=O)NCC4CCCO4)c(=N)n(CCN4CCOCC4)c3nc12 (stereo unspecified)	Mtb FBA inh 145.3
COc1ccc(C(C(=O)NCC2CCCO2)N(Cc2ccccc2)C(=O)CNC(=O)c2ccco2)cc1OC (stereo unspecified)	none
CNC(=O)c1nnsc1S(=O)(=O)c1ccc(Cl)cc1	RecA intein inh 39.8
O=S1(=O)CC(N2CC=CC2)CN1Cc1cn(Cc2cccc(C(F)(F)F)c2)nn1 (stereo unspecified)	none (no result: GDH-TPI inh, RecA intein inh, Mtb FBA inh, VHR inh abs, SARS 3CLpro inh)
COC(=O)[C@]12C[C@H](CC(=O)NCCC(C)C)C(=O)N(CCC3=CCCCC3)C1=C[C@H](C1CCCC1)O[C@@H]2C	none (no result: GDH-TPI inh, RecA intein inh, Mtb FBA inh, VHR inh abs, SARS 3CLpro inh)
O=C(Cn1nc(-c2ccc(Cl)cc2)ccc1=O)NCC1COCCO1 (stereo unspecified)	VHR inh abs 52
O=C1CCCC(O)=C1C=Nc1ccc(O)cc1	GDH-TPI inh 35
Nc1ccccc1/C=C/c1ccccc1N	Mtb FBA inh 146 (no result: RecA intein inh, VHR inh abs, SARS 3CLpro inh)
O=C(/C=C/c1ccccc1)NC(=S)NNC(=O)Cc1cccs1	none
C=CCN1C(=O)c2ccc(C(=O)N3CCC(C(N)=O)CC3)cc2C1=O	none
COc1ccc2oc3cc(NCCN(C)C)ccc3c(=O)c2c1	Mtb FBA inh active (no result: GDH-TPI inh, RecA intein inh, VHR inh abs, SARS 3CLpro inh)
CC1(C)CC(=O)C(N=Nc2ccc(Br)cc2)=C(O)C1	none
Cc1ccccc1-n1c(N)c(C(=O)Nc2ccc(F)cc2)sc1=S	none
C(=C\c1ccco1)/C=N/n1cnnc1	GDH-TPI inh 51
Cc1cc(C(=O)N/N=C/c2ccc([N+](=O)[O-])cc2)c2ccccc2n1	GDH-TPI inh 51
Cc1cc(C(=O)N/N=C/c2cccc([N+](=O)[O-])c2O)n[nH]1	none
CC(=O)Nc1ccc(S(=O)(=O)Nc2cc(C)cn(Cc3ccccc3)c2=O)cc1	Mtb FBA inh 69.6 (no result: CCHFV vOTU inh)
